# Only a selection was taken, and hits are over-represented in it overall.
# AMA1 RON2 block – disrupts binding of P. falciparum AMA1 to RON2 | AlphaScreen AMA1-biotinylated RON2 peptide binding | Potency, µM (titrated, usually from 58.2 µM), without a hit: top-dose activity change, negative = inhibition, actives largely listed as inhibitors | 360,000 compounds, 0.2% hits | AID 720542;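 also: potency is read from the fitted curve at half-maximal effect; 0% = vehicle wells and -100% = peptide control; nearly all actives have a fitted effect of over 45% in size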
#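 AMA1 (3D7) with his tag at 25 nM final met compounds first, then biotinylated RON2 peptide at 25 nM; detection used donor plus acceptor beads, 10 µg/mL apiece, read by AlphaScreen after 30 min at room temperature.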
# AmpC inh no detg – blocks E. coli AmpC beta-lactamase in detergent-free assay. P00811. Potency, µM (doses to about 57.1 µM), for the others: top-dose activity change, negative = inhibition, hits mostly inhibitors. 330,000 compounds, 0.52% hits. AmpC nitrocefin hydrolysis, absorbance 480 nm, 0.0001% Triton. AID 485341;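 also: potency is read from the fitted curve at half-maximal effect; plate controls were no compound for no effect and no enzyme for full effect; nearly all actives have a fitted effect of over 20% in size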
# Target sequence (P00811 whole entry, looked up): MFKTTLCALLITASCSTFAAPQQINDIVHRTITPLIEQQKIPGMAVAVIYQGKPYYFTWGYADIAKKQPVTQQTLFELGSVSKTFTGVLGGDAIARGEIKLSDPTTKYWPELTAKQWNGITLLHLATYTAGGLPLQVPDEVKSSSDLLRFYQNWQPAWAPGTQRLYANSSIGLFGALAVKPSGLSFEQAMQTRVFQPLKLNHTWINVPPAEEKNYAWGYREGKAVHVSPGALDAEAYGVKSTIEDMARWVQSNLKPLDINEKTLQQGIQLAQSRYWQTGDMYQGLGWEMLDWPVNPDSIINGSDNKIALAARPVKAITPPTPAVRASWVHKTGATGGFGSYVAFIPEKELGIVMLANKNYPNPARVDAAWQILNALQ
#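 AmpC (5.3 nM in the dispensed reagent) in 20 mM phosphate pH 7.0 with 0.01% (detergent screen) or 0.0001% Triton X-100 was preincubated with compounds for 15 min at room temperature. Nitrocefin was then added from an 800 uM solution, and hydrolysis was followed at 480 nm.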
# SARS PLP yeast – blocks SARS-CoV papain-like protease in a yeast assay. 330,000 compounds, 0.19% hits. Potency, µM (top dose mostly 32.9 µM), inactives show top-dose activity, positive = growth rescue, hits mostly activators. S. cerevisiae expressing SARS-CoV PLpro, growth rescue; calls by dose curve; also: potency is read from the fitted curve at half-maximal effect; 0% is about no effect; nearly all actives have a fitted effect of over 55% in size
# CHX counter – counter-screen for Shiga toxin inhibitors: cycloheximide protein synthesis inhibition. cell reporter, cycloheximide protein synthesis inhibition counterscreen. max response, %. 300,000 compounds, 12% hits. AID 2314; in the data active = max response mostly above about 13%, no sharp cut-off; inactive = mostly below about 14%; also: read at 38.3 µM for the half of the compounds with a filed dose; 0% is about no effect
# AmpC detergent – AmpC beta-lactamase inhibition with detergent present | P00811 | AmpC hydrolysis of nitrocefin, absorbance 480 nm, 0.01% Triton | Potency, µM (series often up to 114 µM), without a hit: at the highest dose activity change, negative = inhibition, most hits filed as inhibitors | 370,000 compounds, 0.041% hits | AID 485294;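 also: potency is read from the fitted curve at half-maximal effect; 0% = no-compound wells and -100% = no-enzyme wells; nearly all actives have a fitted effect of over 25% in size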
#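 AmpC (5.3 nM in the dispensed reagent) in 20 mM phosphate pH 7.0 with 0.01% (detergent screen) or 0.0001% Triton X-100 was preincubated with compounds for 15 min at room temperature. Nitrocefin was then added from an 800 uM solution, and hydrolysis was followed at 480 nm.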
# Shiga inhibitor – inhibitors of Shiga toxin in Vero cells; inhibition, % at 38.7 µM; Vero cells, Shiga toxin protein synthesis inhibition reporter; 290,000 compounds, 9.2% hits; in the data active = inhibition mostly above about 28%, no sharp cut-off; inactive = mostly below about 43%; also: 0% is about no effect
# Starred values were filed as active, the others as inactive; u = inconclusive; x = no result given; + = active, no number; [ ] = remark or other dose. Unless noted, calls follow the shape of the dose curve; as a rule, active = well fitted curve in the direction sought with a large enough effect; inconclusive = small, poorly fitted or top-dose-only effect, or another doubt; inactive = no such curve, though single readings can be large; an effect the other way counts as inactive or inconclusive.
SMILES,AMA1 RON2 block,AmpC inh no detg,SARS PLP yeast,CHX counter,AmpC detergent,Shiga inhibitor
CCNC(=S)N/N=C/c1sccc1C,x,-30%,1%,6,-11%,34*
COCCCNC(=O)CSc1nc(-c2ccccc2)[nH]c1-c1ccc(C)cc1,x,x,x,x,1%,x
COc1ccccc1-n1cc(C(=O)NCC(=O)N2CCN(c3ccccc3)CC2)c2ccccc2c1=O,-9%,81%,3%,30*,-14%,50*
O=C(Nc1ccc(O)cc1)c1ccc(NC(=O)c2cccs2)cc1,10%,-34%,4%,38*,-15%,87*
Cc1csc(Cn2c(CN(C)C)nc3ccccc3c2=O)n1,51%,-7%,2%,-2,u,-12
O=C1CCC(C(=O)NCCN2C(=O)S/C(=C\c3cccnc3)C2=O)=NN1,43%,-18%,-4%,-2,-4%,-23
CC(C)c1ccc(NC(=S)N2CCN(Cc3ccccc3)CC2)cc1,3%,39%,-2%,12*,-7%,36
CN(c1ccc(O)cc1)c1nc(-c2cccs2)cs1,-20%,45%,0%,-4,-4%,-6
O=C(NCCCCc1ccccc1)c1ccccc1,-2%,-32%,2%,15*,-5%,28
CN1CCN(c2ccc(NC(=S)NC(=O)c3cccc4c(Br)cccc34)cc2)CC1,0%,-10%,8%,-1,u,-3
c1ccc2sc(N3CCCCC3)nc2c1,22%,x,x,x,x,x
C/C(=N\NC(=O)COc1ccc(C(C)(C)C)cc1)c1ccccc1,44%,-15%,-15%,-2,0%,18
C/C(=N\NC(=O)c1ccccc1)C1C2C=CC(C2)C1(C)C (centres undefined),51%,-20%,-1%,48*,2%,91*
Cc1ccc(-c2nc3cnccn3c2Nc2ccc3c(c2)OCO3)o1,-18%,2.8µM*,-2%,-3,u,12
CCn1c(/C=C/c2ccccc2[N+](=O)[O-])nc2ccccc2c1=O,0%,-2%,-2%,11,1%,27
O=C(Nc1ccc2oc(-c3ccccc3)nc2c1)c1ccncc1,-3%,53%,5%,19,u,45
O=C(CCn1cccn1)Nc1ccc2c(c1)OCO2,29%,-21%,5%,36*,5%,40*
CCOC1=C/C(=C/c2c(N)n3nc(S(=O)(=O)CC)sc3nc2=O)C=CC1=O,12%,-26%,1%,1,-8%,-10
COc1cccc(NC(=O)NC2CCCCCCC2)c1,26%,-48%,-10%,50*,u,155*
COC(=O)Cc1c(C)nc2nc(Cc3ccccc3)[nH]n2c1=O,13%,-17%,2%,-1,u,2
Cc1ccc(Cn2cc(CN3CC(N4CCN(CCN(C)C)CC4)CS3(=O)=O)nn2)cc1 (centres undefined),12%,x,x,x,x,x
Cc1ocnc1C(=O)Nc1ccc(Cl)cc1,13%,-9%,-3%,44*,-2%,122*
Cc1cccc(C(=O)Nc2c(C(=O)N3CCN(C)CC3)cnn2-c2ccccc2)c1,13%,x,x,x,x,x
O=C(CC1SC(=NCC2CCCO2)NC1=O)Nc1cc([N+](=O)[O-])ccc1Cl (centres undefined),-17%,-20%,-5%,5,u,-9
O=C1c2ccccc2C(Nc2cccc(C(F)(F)F)c2)N1Cc1ccco1 (centres undefined),-5%,7%,-10%,1,-8%,-6
SMILES,AMA1 RON2 block,AmpC inh no detg,SARS PLP yeast,CHX counter,AmpC detergent,Shiga inhibitor
COC(=O)C(CC(C)C)NC(=O)CSc1nc(-c2ccccc2)c(C#N)c(=O)[nH]1 (centres undefined),-2%,-15%,1%,1,-2%,-7
Cc1ccc(COc2cccc3cc(-c4noc(-c5ccc(C)cc5)n4)c(=O)oc23)cc1,x,x,x,x,22%,x
O=C(Nc1ccc(Cl)cn1)c1ccc(Oc2ccccc2)cc1,13%,-21%,-16%,34*,u,32*
CCc1cc2c(=O)c(-c3nc4ccccc4n3C)c(C)oc2c(CN2CCOCC2)c1O,-1%,4%,5%,6,-6%,-5
O=C(C[n+]1cccc(/C=N/O)c1)N1CCCCCC1,10%,-16%,1%,-4,5%,23
O=C(c1ccc(C#CC2(O)CCCCC2)cc1)N1CCN(C(c2ccccc2)c2ccccc2)CC1,-1%,22%,-8%,21*,-12%,21
CCOc1ccc(CNC(=O)c2ccc(NC(=O)C3=CSCCO3)cc2)cc1,-11%,-25%,-2%,34*,-1%,20
Cc1ccc(C)c(S(=O)(=O)N2CCCOC2CNC(=O)C(=O)NCCc2ccco2)c1 (centres undefined),19%,22%,-4%,14,-2%,-1
Cc1ccccc1Cn1cc(NS(=O)(=O)c2cn(C)nc2C)cn1,-13%,-3%,-4%,-2,-2%,-31
CCOC(=O)c1[nH]ncc1CN1CCC(Cc2cccc(OC)c2)(C(=O)OCC)CC1,3%,-4%,1%,-2,3%,-4
COc1ccc(Nc2ncccc2C(=O)O)cc1,0%,-5%,4%,47*,7%,112*
O=C(Nc1cccnc1)c1cccc(-c2cc3ccccc3oc2=O)c1,10%,-4%,20%,12,0%,23
Cc1ccc(NC(=O)COC(=O)c2ccco2)cc1,6%,-13%,-1%,37*,1%,54*
CCC1c2ccc(C)n2CCN1C(=O)Nc1ccccc1OC (centres undefined),10%,19%,-1%,15*,-5%,29*
Fc1ccc(Nc2nc(NCc3ccco3)c3ccccc3n2)cc1,-17%,-39%,-3%,30*,-6%,67*
Cc1cccnc1NC(=S)NC(=O)c1oc2ccccc2c1C,27%,-17%,-1%,40*,-12%,79*
O=C(COc1ccc2ccccc2c1)NC1=NCCS1,24%,-20%,-5%,43*,-13%,107*
CC(C)NC(=O)c1cc2c(s1)CCCC2,16%,4%,-9%,18*,1%,44*
CCCNC(=O)CCn1nc(-c2ccc(C)cc2)c2ccccc2c1=O,3%,47%,0%,-1,2%,7
Cc1ccc(NC(=O)c2cncc(Br)c2)cc1S(=O)(=O)N(C)C,9%,-24%,17%,38*,-5%,99*
